# Source: PubChem BioAssay (NCATS)
# Records with an inconclusive call do not appear. Unmarked numbers belong to inactive results. Active and inactive are the calls of the source. The call rests on the fitted dose curve; in most records, active means well fitted inhibition curve with a large enough effect; inconclusive means small, poorly fitted or top-dose-only effect; inactive means flat fitted curve, though single readings scatter.
# Test: Primary qHTS for inhibitors of nuclear receptor binding SET domain protein 2 (NSD2) in an isogenic RCH-ACV NSD2 p.E1099K mutant (9B) (AID 1645876); further: nearly all actives have a fitted effect of over 70% in size
# Settings: RCH-ACV (leukaemia line) NSD2 E1099K (9B) viability, CellTiter-Glo, 72 h; series mostly up to 44.9 µM; activity change, negative = viability loss: at the top concentration
# On the % scale 0 is the no-effect control and ±100 the full control effect; potency means the concentration at half of the fitted maximal effect.
Structure (SMILES),"activity change, negative = viability loss",outcome,Potency
C[C@@H]1O[C@@H](O[C@H]2[C@H](OC(=O)[C@]34CCC(C)(C)C[C@H]3C3=CCC5[C@@]6(C)C[C@H](O)[C@H](O[C@@H]7O[C@H](CO)[C@@H](O)[C@H](O)[C@H]7O)[C@@](C)(CO)C6[C@H](O)C[C@@]5(C)[C@]3(C)CC4)OC[C@H](O)[C@@H]2O)[C@H](O)[C@H](O)[C@H]1O[C@@H]1OC[C@@H](O)[C@H](O[C@@H]2OC[C@](O)(CO)[C@H]2O)[C@H]1O (some centres undefined),-10.4% [at 9.23 µM],–,–
C[C@@H]1O[C@@H](O[C@@H]2[C@@H](O)[C@H](O[C@H]3CC[C@@]4(C)C(CC[C@]5(C)C4CC=C4[C@@H]6CC(C)(C)CC[C@]6(C(=O)O[C@@H]6O[C@H](CO)[C@@H](O)[C@H](O)[C@H]6O)CC[C@]45C)C3(C)C)O[C@H](C(=O)O)[C@H]2O)[C@H](O)[C@H](O)[C@H]1O (some centres undefined),-9.85% [at 9.23 µM],–,–
CC1CCC2(C=O)C(CO)=CCCC2C1(C)CC(=O)O (centres undefined),–,inactive,–
C=C[C@@H]1[C@H](O[C@@H]2O[C@H](CO)[C@@H](O)[C@H](O)[C@H]2O)OC=C(C(=O)O)[C@H]1CCOC(=O)/C=C/c1ccc(O)c(O)c1,-16.7% [at 17.3 µM],–,–
Nc1nc2c(c(=O)[nH]1)C[C@@H](CCc1ccc(C(=O)N[C@@H](CCC(=O)O)C(=O)O)cc1)CN2,–,–,11.5 nM (active)
C=C1[C@H](OC(C)=O)[C@H]2[C@@H](OC(C)=O)[C@](C)(OC(C)=O)C[C@]2(OC(C)=O)C(=O)[C@H](C)/C=C/C(C)(C)C(=O)[C@H](OC(=O)C(C)CC)[C@H]1OC(C)=O (some centres undefined),–,inactive [at 17.3 µM],–
C[C@@H]1N[C@H]2N(C1=O)c1ccccc1[C@@]2(O)C[C@@H]1C(=O)N[C@@H](C)c2nc3ccccc3c(=O)n21,-20.7% [at 17.3 µM],–,–
COc1cc2c(cc1OC)[C@@H]1[C@H](O)[C@@H](OC)C=C3CCN(C2)[C@H]31,–,–,4500 nM (active)
C=C(C)C(=O)O[C@H]1C[C@@](C)(O)C(=O)CC(O)/C(C)=C\[C@H]2OC(=O)C(=C)[C@H]12 (some centres undefined),–,–,4010 nM (active)
COc1cc(O)cc(C)c1C(=O)OC1C(CO)OC(OC2C(O)C(O)C(O)C(O)C2O)C(O)C1O (centres undefined),-7.04% [at 17.3 µM],–,–
NC1(C(=O)NC(CCO)c2ccc(Cl)cc2)CCN(c2ncnc3[nH]ccc23)CC1 (centres undefined),–,–,728 nM (active)
CC/C=C\C/C=C\C/C=C\CCCCCCCC(=O)OCC(O)COC1OC(CO)C(O)C(O)C1O (centres undefined),1.15% [at 17.3 µM],–,–
COCCOc1cnc2ccn([C@H](C)c3nnc4c(F)cc(-c5cnn(C)c5)cn34)c(=O)c2c1,-8.46%,–,–
OCc1ccc(O[C@@H]2O[C@H](CO)[C@@H](O)[C@H](O)[C@H]2O)cc1,-15.7%,–,–
COc1cc(C(=O)OC[C@H]2O[C@@H](Oc3ccccc3/C=C/C(=O)O)[C@H](O)[C@@H](O)[C@@H]2O)cc(OC)c1OC,-14.1% [at 17.3 µM],–,–
C/C1=C\CCC(C)CCO[C@@H]2O[C@H](CO[C@@H]3OC[C@H](O)[C@H](O)[C@H]3OC1=O)[C@@H](O)[C@H](O)[C@H]2O (some centres undefined),-1.64% [at 17.3 µM],–,–
COc1ccc(CCO[C@@H]2O[C@H](CO[C@@H]3OC[C@H](O)[C@H](O)[C@H]3O)[C@@H](O)[C@H](O)[C@H]2O)cc1,-9.86% [at 17.3 µM],–,–
COc1ccc(C2(O)c3ccccc3NC(=O)C2O)cc1 (centres undefined),-8.45%,–,–
COC(=O)c1c(C)cc(OC(=O)c2c(C)cc(OC)cc2OC)cc1O[C@@H]1O[C@H](CO)[C@@H](O)[C@H](O)[C@H]1O,-9.75% [at 17.3 µM],–,–
CC1(C)CCCC2(C)C1CC=C1C(=O)OC(O)C12O (centres undefined),-29%,–,–

Structure (SMILES),"activity change, negative = viability loss",outcome,Potency
C[C@H]1C(=O)N2c3ccccc3[C@@]3(O)C[C@@H]4C(=O)N[C@](C)(c5nc6ccccc6c(=O)n54)N1[C@@H]23,-25.3% [at 17.3 µM],–,–
O=C(/C=C/c1ccc(O)cc1)N[C@@H](Cc1ccc(O)cc1)C(=O)O,–,inactive,–
Cc1[nH]nc(C(F)(F)F)c1Cc1sc2c(c1C(=O)N1C[C@](C)(O)CO1)c(=O)n(C)c(=O)n2C(C)C,–,–,inactive
O=C(/C=C/c1ccccc1)OC[C@]12O[C@H]1[C@@H](O)[C@@H]1C=CO[C@@H](O[C@@H]3O[C@H](CO)[C@@H](O)[C@H](O)[C@H]3O)[C@@H]12,3.36% [at 17.3 µM],–,–
FC(F)(F)c1cc(-c2ncn(/C=C\c3nnco3)n2)cc(C(F)(F)F)c1,–,–,2300 nM (active)
C=C[C@H]1C(O[C@@H]2O[C@H](CO)[C@@H](O)[C@H](O)[C@H]2O)OC=C2C(=O)N3CCc4c([nH]c5ccccc45)C3CC21 (some centres undefined),-15% [at 17.3 µM],–,–
CC1(C)CC[C@]2(C(=O)O[C@@H]3O[C@H](CO)[C@@H](O)[C@H](O)[C@H]3O)CC[C@]3(C)C(=CCC4[C@@]5(C)C[C@@H](O)[C@H](O)C(C)(C)C5CC[C@]43C)C2[C@@H]1O (some centres undefined),-3.65% [at 17.3 µM],–,–
CC1(C)CC[C@@]2(C(=O)O[C@@H]3O[C@H](CO)[C@@H](O)[C@H](O)[C@H]3O)C(C1)C1=CCC3[C@@]4(C)CC[C@@H](O[C@@H]5O[C@H](C(=O)O)[C@@H](O[C@@H]6OC[C@@H](O)[C@H](O)[C@H]6O)[C@H](O[C@@H]6OC[C@](O)(CO)[C@H]6O)[C@H]5O)C(C)(C)C4CC[C@@]3(C)[C@]1(C)C[C@H]2O (some centres undefined),-47.8% [at 9.23 µM],–,–
CC1(C)CC[C@]2(C(=O)O[C@@H]3O[C@H](CO[C@@H]4O[C@H](CO)[C@@H](O)[C@H](O)[C@H]4O[C@@H]4O[C@H](CO)[C@H](O)[C@H](O)[C@H]4O)[C@@H](O)[C@H](O[C@@H]4O[C@H](CO)[C@@H](O)[C@H](O)[C@H]4O)[C@H]3O)CC[C@]3(C)C(=CCC4[C@@]5(C)CC[C@H](O[C@@H]6OC[C@@H](O)[C@H](O)[C@H]6O)[C@@](C)(C(=O)O)C5CC[C@]43C)[C@@H]2C1 (some centres undefined),-8.77% [at 9.23 µM],–,–
CC(=O)NC1C(OC(C)(C)C2CCC3(C)C=C(C4CCC5C4(C)CC(O)C4OC(C(C)(C)O)CCC45C)CCC3O2)OC(CO)C(O)C1O (centres undefined),-23.6% [at 17.3 µM],–,–
C=C1C[C@@]23CCC4[C@@](C)(CCC[C@@]4(C)C(=O)OC)C2CC[C@@H]1C3 (some centres undefined),-16.7%,–,–
C[C@@H]1O[C@@H](O[C@@H]2CO[C@@H](O[C@H]3CC[C@@]4(C)C(CC[C@]5(C)C4CC=C4[C@@H]6CC(C)(C)CC[C@]6(C(=O)O[C@@H]6O[C@H](CO)[C@@H](O)[C@H](O)[C@H]6O)CC[C@]45C)[C@]3(C)CO)[C@H](O)[C@H]2O[C@@H]2O[C@H](CO)[C@@H](O)[C@H](O)[C@H]2O)[C@H](O)[C@H](O)[C@H]1O (some centres undefined),-16% [at 9.23 µM],–,–
CC[C@]1(O)CC2CN(CCc3c([nH]c4ccccc34)[C@@](C(=O)OC)(c3cc4c(cc3OC)N(C=O)[C@H]3[C@@](O)(C(=O)OC)[C@H](OC(C)=O)[C@]5(CC)C=CCN6CC[C@]43[C@@H]65)C2)C1 (some centres undefined),–,–,6.4 nM (active)
C1CCC[C@H]2CCCN3CC[C@@H](CCCCCC[C@@H]4CCCN5CC[C@@H](CC1)O[C@@H]45)O[C@@H]23,-4.42% [at 0.177 µM],–,–
CC(C)=CCC[C@](C)(O)[C@H]1CC[C@]2(C)[C@@H]1[C@H](O)CC1[C@@]3(C)CC[C@H](O)C(C)(C)C3[C@@H](O[C@@H]3O[C@H](CO)[C@@H](O)[C@H](O)[C@H]3O[C@@H]3OC[C@@H](O)[C@H](O)[C@H]3O)C[C@]12C (some centres undefined),–,inactive [at 17.3 µM],–
Cc1c2cc(c(C(=O)O)c1C)OC1OC(C(O)C(O)C1O)C(O)C(O)C1OC(O2)C(O)C(O)C1O (centres undefined),-5.29% [at 17.3 µM],–,–
C=CCC1=C[C@]2(OC)[C@H](C)[C@@H](c3ccc(O)c(OC)c3)O[C@]2(OC)CC1=O,-5.17%,–,–
COC(=O)C1=CO[C@@H](O[C@@H]2O[C@H](CO[C@@H]3O[C@H](COC(=O)/C=C/c4cc(OC)c(O)c(OC)c4)[C@@H](O)[C@H](O)[C@H]3O)[C@@H](O)[C@H](O)[C@H]2O)[C@@H]2C(CO)=CC[C@H]12,-1.7% [at 17.3 µM],–,–
CC1=CC(=O)CC(C)(C)[C@H]1/C=C/C(CO)O[C@@H]1O[C@H](CO)[C@@H](O)[C@H](O)[C@H]1O (some centres undefined),-6.23%,–,–
